# Source: PubChem
# Sm TGR block – inhibitors of Schistosoma mansoni thioredoxin glutathione reductase | purified TGR, DTNB reduction, TNB absorbance 405 nm | AID 485364 | Q962Y6 | 360,000 compounds, 3% hits | Potency, µM (series often up to 114 µM), for inactives: at the highest dose activity change, negative = inhibition, most hits filed as inhibitors; active = well fitted inhibition curve with a large enough effect; inconclusive = small, poorly fitted or top-dose-only effect; inactive = no such curve, though single readings can be large or run the other way; note: potency is the fitted concentration of half-maximal effect; % is set by controls: 0 for no effect and ±100 for the full control effect; nearly all actives have a fitted effect of over 60% in size
#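 TGR 20 nM + NADPH 100 uM (dispensed conc.), cpd preinc 15 min RT; start with NADPH (500 uM addition) then DTNB (15 mM addition). Kinetic TNB absorbance, 405 nm filter. Four-parameter Hill fit across titration.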
# FMDV antiviral – blocks foot and mouth disease virus | FMDV antiviral cell-based qHTS | Potency, µM (top dose mostly 57.9 µM), without a hit: at the top dose activity change, negative = inhibition, actives largely listed as inhibitors | 410,000 compounds, 1.2% hits; calls by dose curve; tested in HEK293T cells; note: read-out not given here; potency is the fitted concentration of half-maximal effect; % is set by controls: 0 for no effect and ±100 for the full control effect; nearly all actives have a fitted effect of over 45% in size
# Shiga inhibitor – blocks Shiga toxin action in Vero cells | inhibition, % at 38.7 µM | AID 2315 | 290,000 compounds, 9.2% hits | Vero cells, Shiga toxin protein synthesis inhibition reporter; in the data active = inhibition mostly above about 28%, no sharp cut-off; inactive = mostly below about 43%; note: 0% is about no effect
# CHX counter – counter-screen for Shiga toxin inhibitors: cycloheximide protein synthesis inhibition | max response, % | cell reporter, cycloheximide protein synthesis inhibition counterscreen | 300,000 compounds, 12% hits | AID 2314; in the data active = max response mostly above about 13%, no sharp cut-off; inactive = mostly below about 14%; note: read at 38.3 µM for the half of the compounds with a filed dose; 0% is about no effect
# * marks the source's active call; other numbers are inactive results; u = inconclusive; x = not tested or not shown. Shown are actives, neighbours in structure and some others; about 12% of the full set was active somewhere.
SMILES,Sm TGR block,FMDV antiviral,Shiga inhibitor,CHX counter
O=C(NCC(=O)N1CCCC1)c1ccccc1F,-10.1%,37.4%,52.9*,20.5
Cc1ccc(C(=O)N/N=C\c2cc3c(cc2Br)OCO3)s1,-2.2%,4.3%,14.9,-1.1
COc1cccc(CNC(=O)C2=C(C)C(=O)OC23CCN(C(C)=O)CC3)c1OC,1.8%,-8.6%,x,x
Cn1cnnc1SCC(=O)N/N=C/c1ccc(OCC(N)=O)cc1,1.5%,-11.2%,18.2,-2.3
Cc1ccc(C(=O)NCC(c2ccco2)S(=O)(=O)c2ccccc2)cc1C (stereo not given),-16.5%,28.6%,x,x
Cc1c(C(=O)NCc2ccc(Cl)cc2)sc2nc3n(c(=O)c12)CCCC3,u,-11.5%,x,x
COC(=O)c1cc(NC(=O)c2ccc3c(c2)N(Cc2cccc(Cl)c2)C(=O)c2ccccc2S3=O)cc(C(=O)OC)c1 (stereo not given),-1.6%,-10.9%,x,x
COc1cccc(NC(=O)c2cccs2)c1,1.7%,51.3%,134.8*,54.0*
COc1cccc(-c2nc(CSCC(=O)N3CCc4ccccc43)c(C)o2)c1,u,16.0%,10.0,-1.2
COc1cccc(Cc2nc3ccccc3nc2SCC(=O)N2CCCc3ccccc32)c1,-7.5%,-13.9%,x,x
COc1ccc(/C=C/C(=O)N2CCN(c3ccccn3)CC2)cc1,50.1%,-2.0%,29.8*,24.5*
CCOc1ccc(C(=O)Nc2nnc(S(=O)(=O)N(CC)c3ccccc3C)s2)cc1,-4.6%,-4.9%,x,x
CCCNC(=O)c1cnc2sc(N3CCCCCC3)nn2c1=O,-1.7%,6.2%,x,x
COc1ccc(CCNC(=O)CSc2ccc(-c3ccncc3)nn2)cc1,-0.1%,-16.9%,-6.4,8.3
Cc1cc(C)c2ccc(C)[n+]([O-])c2c1O,12.6µM*,12.0%,8.9,-0.7
CCOC(=O)c1c(SCC(=O)Nc2nc3ccc(C)cc3s2)nc(=O)[nH]c1C,-1.9%,2.3%,x,x
CC1CCC(NC(=O)c2ccc(CS(=O)(=O)c3c(Cl)cccc3Cl)o2)CC1 (stereo not given),0.2%,-18.8%,x,x
COc1ccc(NC(=O)NC2CCCCCCC2)cc1OC,-0.1%,38.8%,47.7,39.2*
O=C(c1cc(-c2ccc(Cl)c(Cl)c2)on1)N1CCCCC1,-19.3%,24.4%,119.6*,40.0*
CCCCNC(=S)NC(=O)c1ccccc1Br,-27.3%,35.5%,81.6*,18.2*
Cc1ccc(-c2cc(C3C4C=CCCC4(C)C(=O)N3Cc3ccccc3)ccc2F)cc1 (stereo not given),x,x,-1.8,9.6
COc1ccc(NC(=O)c2cnc3cc(C)ccn3c2=O)c(OC)c1,3.0%,-7.3%,x,x
CCCCN(CC)CCNC(=O)CN1C(=O)COc2ccc(S(=O)(=O)N3CCOCC3)cc21,-3.1%,-3.4%,x,x
Nc1cc2c(cc1Cl)-c1ccccc1C2,x,31.8%,x,x
Cc1cc2oc(C(=O)N(Cc3ccco3)C3CCS(=O)(=O)C3)cc(=O)c2cc1Cl (stereo not given),50.1µM*,-9.7%,12.0,-0.6
SMILES,Sm TGR block,FMDV antiviral,Shiga inhibitor,CHX counter
O=C(NC(=S)NC1CCS(=O)(=O)C1)c1ccccc1 (stereo not given),1.6%,1.9%,10.7,5.1
c1ccc(SCCCCN2CCOCC2)cc1,0.3%,18.8%,41.5,15.0*
COCC(=O)Nc1cc(C(=O)Nc2ccccc2)ccc1Cl,6.2%,x,107.5*,36.3*
Cc1ccc(C)c(Nc2nc(N)c3ccccc3n2)c1,8.0%,-24.5%,72.5*,25.6*
CCOC(=O)c1sc2cccc(F)c2c1S(=O)(=O)NCc1ccccc1Cl,6.4%,0.0%,x,x
Cc1cc(=O)n(CC(=O)NCc2ccc(OC(C)C)cc2)c2c1c(C)nn2-c1cccc(F)c1,3.6%,-10.1%,x,x
CCc1ccc(OCC2c3cc(OC)c(OC)cc3CCN2C(=O)Cc2ccc(OC)c(OC)c2)cc1 (stereo not given),1.1%,-23.4%,x,x
O=C(c1ccc(-c2ccc([N+](=O)[O-])cc2Cl)o1)N1CCOCC1,x,-0.5%,56.9*,26.1*
Cc1cc(C(=O)Nc2c(F)cc(F)cc2Br)no1,6.7%,0.0%,25.9,13.6*
O=C(CSc1ncn[nH]1)Nc1nc(-c2ccccc2)cs1,-9.4%,0.0%,28.4,10.5
Cc1cc(C)n(-c2nc3cc(Cl)ccc3nc2N2CCN(c3cccc(C)c3C)CC2)n1,1.4%,-24.7%,x,x
CSc1cccc(NC(=O)c2cccc(N3CCCS3(=O)=O)c2)c1,2.3%,-4.6%,x,x
Cc1ccc(NC(=O)c2ccc3oc(=O)c(S(=O)(=O)c4ccccc4)cc3c2)cc1C,-0.6%,28.2µM*,x,x
CCCCc1nc2ccccc2n2c(-c3ccc(OC)cc3)c3c(=O)n(C)c(=O)n(C)c3c12,0.3%,-27.0%,x,x
CCOC(=O)N1CCC(NC(=O)CS(=O)(=O)Cc2nc(-c3ccccc3C)oc2C)CC1,44.7µM*,u,-16.3,-7.1
Cc1ccc(S(=O)(=O)Cn2nnnc2C(C)N2CCN(C(=O)c3ccco3)CC2)cc1 (stereo not given),44.7µM*,x,24.7,-3.4
O=C(c1ccc(CS(=O)c2ccccc2Cl)o1)N1CCOCC1 (stereo not given),31.6µM*,7.1%,-10.7,-9.2
N/C(=N\OC(=O)c1cccnc1)c1ccccc1Cl,25.4%,71.9%,84.3*,27.4*
CCn1c(SCC(=O)Nc2ccc(C(C)=O)cc2)nc2nc3c(cc2c1=O)CCCC3,9.0%,25.2%,45.6*,26.5*
COc1ccccc1CNC(=O)c1ccc2c(c1)nc(C)n2-c1cccc(C)c1,2.0%,6.1%,x,x
CC(C)n1c(=O)c2oc3ccccc3c2n(Cc2ccccc2F)c1=O,2.1%,-25.8%,x,x
CCc1cccc(-n2c(=O)c3cccnc3n2CC(=O)Nc2ccccc2C(=O)OC)c1,7.5%,-14.4%,x,x
COc1cc(C(=O)NNC(=O)c2ccoc2C)cc(OC)c1OC,10.0%,-11.7%,-11.4,-2.2
COc1ccc(/C=N/Nc2ccc(C(=O)O)cc2)c(OC)c1OC,-0.1%,40.9%,79.9*,47.2*
C=CCn1c(COc2cccc(C)c2C)nnc1SCC(=O)N1CCN(c2ccccc2)CC1,-6.3%,17.8µM*,2.0,-2.0
SMILES,Sm TGR block,FMDV antiviral,Shiga inhibitor,CHX counter
COc1cccc(CNc2ccc3c(c2)ncn3C)c1OC,2.8%,23.1%,22.7,18.6*
COc1ccc(-c2cn3ccccc3n2)cc1[N+](=O)[O-],1.2%,38.7%,96.4*,66.6*
CS(=O)(=O)c1ccc(S(=O)CC(=O)OCc2ccccc2)c([N+](=O)[O-])c1 (stereo not given),2.51µM*,8.91µM*,17.3,11.0*
Cc1c(CNCCc2ccc(Cl)cc2)c(C(=O)O)c(C)n1-c1ccccc1,11.2µM*,2.0%,26.5,-1.6
CCC(C)NC(=O)c1cccc(NC(=O)c2nsc3ccccc23)c1 (stereo not given),0.6%,18.3%,x,x
Cc1ccc(/C=N/NC(=O)c2ccc3ccccc3c2)s1,-17.3%,30.0%,46.5*,27.8*
COc1ccccc1NC(=O)N1CCN(c2cc(-c3ccccc3)nc3ncnn23)CC1,6.5%,31.6µM*,-7.1,-1.6
